Assay outcomes (PubChem BioAssay)
KCNH2 3.1 block – KCNH2 3.1 (human) potassium channel inhibition; hit rate 0.95% among 340,000; activity change, % (tested at about 1.8 µM); U2OS KCNH2 3.1, thallium flux FluxOr; stronger effect = lower value;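 active means maximum activity change below -70%; inconclusive means maximum activity change from -70% to -50%; inactive means maximum activity change above -50%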;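 further: thallium influx rate constant from kinetic fluorescence after stimulation buffer; on the % scale 0 is the no-effect control and ±100 the full control effect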
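Steps: virus added to U2OS suspension (4 h, RT, dark); medium with 10% FBS added, cells plated, 37 C overnight; FluxOr/Red40 loading buffer 45 min RT; stimulation buffer, 2 min kinetic read; rate constant normalized.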
TRPV1 PAM – potentiators of human vanilloid receptor 1 (TRPV1); potentiation, % at 8.33 µM; hit rate 0.02% among 320,000; TRPV1-expressing cells, Fluo-8 calcium influx, capsaicin EC20 potentiation; AID 540277; in the data active means potentiation above about 80%; inconclusive means between about 30% and that limit; further: 0% is about no effect
Target sequence (Q8NER1 whole entry, looked up): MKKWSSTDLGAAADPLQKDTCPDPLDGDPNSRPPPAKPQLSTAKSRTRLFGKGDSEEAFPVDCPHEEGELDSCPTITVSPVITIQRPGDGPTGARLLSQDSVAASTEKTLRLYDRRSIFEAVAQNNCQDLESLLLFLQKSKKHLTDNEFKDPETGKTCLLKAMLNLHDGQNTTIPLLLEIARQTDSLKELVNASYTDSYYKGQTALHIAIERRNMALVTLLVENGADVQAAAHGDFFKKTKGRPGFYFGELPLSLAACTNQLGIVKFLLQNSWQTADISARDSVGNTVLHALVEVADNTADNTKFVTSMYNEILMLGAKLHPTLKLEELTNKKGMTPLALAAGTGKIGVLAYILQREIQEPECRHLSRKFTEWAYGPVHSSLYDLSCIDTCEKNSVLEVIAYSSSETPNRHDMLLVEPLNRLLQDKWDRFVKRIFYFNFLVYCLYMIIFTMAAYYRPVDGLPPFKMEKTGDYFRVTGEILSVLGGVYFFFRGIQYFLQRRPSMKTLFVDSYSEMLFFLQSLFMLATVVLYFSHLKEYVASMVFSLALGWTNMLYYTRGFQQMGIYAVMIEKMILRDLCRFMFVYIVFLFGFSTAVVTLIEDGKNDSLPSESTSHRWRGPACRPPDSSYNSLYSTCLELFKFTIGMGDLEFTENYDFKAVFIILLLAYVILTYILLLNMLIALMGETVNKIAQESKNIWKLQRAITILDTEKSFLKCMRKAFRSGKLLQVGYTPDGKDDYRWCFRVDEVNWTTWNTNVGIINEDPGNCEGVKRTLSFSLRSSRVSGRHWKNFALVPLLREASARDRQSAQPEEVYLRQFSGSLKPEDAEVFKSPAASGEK
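TRPV1-expressing cells were cultured overnight at 35.5C and loaded with Fluo-8 calcium dye for 40 to 90 min at room temperature. After a 10 s baseline, compound was added and calcium influx was read kinetically for 3 min (ex 480/em 520 nm).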
hERG WT inh – KCNH2 (human, wildtype) channel inhibition; Q12809; hit rate 0.37% among 340,000; AID 720551; U2OS, BacMam KCNH2, thallium flux FluxOr; stronger effect = lower value; activity change, % at 1.84 µM;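 active means maximum activity change below -70%; inconclusive means maximum activity change between -70% and -50%; inactive means maximum activity change above -50%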; further: on the % scale 0 is the no-effect control and ±100 the full control effect
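U2OS cells transduced with wild-type KCNH2 virus are loaded with FluxOr dye for 45 min, and thallium flux is measured in kinetic reads before and after stimulation buffer. Rate constants are normalized to DMSO controls.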
TRPV1 ag – activates the human vanilloid receptor TRPV1; Q8NER1; TRPV1-expressing cells, Fluo-8 calcium influx, agonist mode; activation, % at 8.33 µM; hit rate 0.19% among 320,000; in the data active means activation above about 80%; inconclusive means between about 30% and that limit; further: 0% is about no effect
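TRPV1-expressing cells were cultured overnight at 35.5C and loaded with Fluo-8 calcium dye for 40 to 90 min at room temperature. After a 10 s baseline, compound was added and calcium influx was read kinetically for 3 min (ex 480/em 520 nm).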
Starred values were filed as active, the others as inactive; u = inconclusive; x = not tested or not shown. Shown are actives, neighbours in structure and some others; about 1.3% of the full set was active somewhere.

SMILES	KCNH2 3.1 block	TRPV1 PAM	hERG WT inh	TRPV1 ag
Cc1cc(Cl)c2oc(C(=O)N3CCN(c4ccncc4)CC3)c(C)c2c1	3	x	-138*	x
CCc1nc(C)cn1S(=O)(=O)c1ccc2c(c1)OCCO2	11	x	5	x
CC(=O)c1ccc(N2CCN(C(=O)Nc3ccc(C(C)C)cc3)CC2)cc1	-32	9	2	100*
Cc1c(C(=O)Nc2ccncc2)sc2nc(-c3ccccc3)cn12	17	-23	-3	90*
Cc1cc2oc(=O)cc(CN3CCN(Cc4ccccc4)CC3)c2cc1Cl	-9	-1	11	-4
O=C(CCCc1ccccc1)Nc1ccnn1C1CCN(Cc2ccccc2)CC1	-31	3	4	-1
Cc1ccc(CS(=O)(=O)CCC(=O)NCc2ccccc2Cl)cc1	-73*	-3	-1	-3
O=C(Nc1cccc(-c2csc(Nc3ccccc3)n2)c1)c1ccccc1	-79*	u	19	19
CN(C)Cc1c(C(=O)N/N=C/c2ccc(OCc3ccc(F)cc3)cc2)nnn1-c1nonc1N	-76*	-6	-38	4
Cc1ccc(C(=O)Nc2ccc(S(=O)(=O)N3CCOCC3)cc2)cc1C	5	-12	-2	82*
Cc1ccn2c(Cc3ccccc3)c(-c3ccccc3)nc2c1	1	x	-2	x
CCCn1c(N)c(C(=O)CN(C)CC(=O)Nc2ccccc2CC)c(=O)[nH]c1=O	-27	5	7	-2
COc1cc(CN2CCC(n3nccc3NC(=O)CCCc3ccccc3)CC2)ccc1F	-96*	-2	-35	10
Cc1ccc(C(=O)N2CCC3(CC2)NCCc2[nH]cnc23)cc1C	-5	3	-4	0
O=C(Nc1ccc(Cl)cc1)c1csc(-c2ccccc2)n1	-6	-25	-2	81*
N#Cc1ccc(NC(=O)CCc2ccc(S(=O)(=O)N3CCOCC3)cc2)cc1	5	-8	1	102*
O=C(C1=C[C@H](c2ccccc2)C[C@H](OCc2ccc(CO)cc2)O1)N1CCN(Cc2ccccc2)CC1	-45	-15	15	u
O=C(NNC(=O)C(c1ccccc1)c1ccccc1)c1ccccc1O	0	x	0	x
C1=C(CCNc2ncnc3c2[nH]c2ccccc23)CCCC1	-11	-29	-8	80*
CO/N=C/c1ccc(N2CCCC2)c([N+](=O)[O-])c1	11	-6	30	6
COc1ccccc1NC(=O)C1=C(C)Nc2nc(SCc3cccc(F)c3)nn2C1c1ccc(C(=O)O)cc1 (stereo unspecified)	x	3	x	5
Cc1cc(C)cc(NC(=O)CCN2C(=O)c3ccccc3S2(=O)=O)c1	1	-7	-6	-4
C/C(=N\Nc1ccc2nncn2n1)c1ccc(Cl)s1	-2	-11	1	115*
COC(=O)c1cc(S(=O)(=O)NCC2CCN(Cc3ccc(F)cc3)CC2)c[nH]1	-45	-17	48	-1
CCCN(CCC)Cc1c(C(=O)N/N=C/c2ccc(Br)cc2)nnn1-c1nonc1N	-78*	-13	12	-2
SMILES	KCNH2 3.1 block	TRPV1 PAM	hERG WT inh	TRPV1 ag
CCN1CCN(c2ccc(S(=O)(=O)N3CCCCC3)cc2NC(=O)COc2ccc(Cl)cc2)CC1	u	-9	-21	23
O=C(CCCCCn1c(=O)[nH]c2ccccc2c1=O)NCCCN1CCN(c2ccccc2F)CC1	-70*	0	u	-2
Cc1ccc(C(=O)Nc2ccnc(-c3cccnc3)n2)cc1	-109*	u	-8	6
COC(=O)c1ccc2c(c1)C(C)(C)C(/C=C/c1ccccc1O)=[N+]2C	-10	-6	0	3
CC(OC(=O)Cn1ccccc1=O)C(=O)Nc1cc(Cl)cc(Cl)c1 (stereo unspecified)	-13	x	-3	x
CC1(C)Cc2c(cnn2-c2cccc(F)c2)C(NC(=O)c2csnn2)C1 (stereo unspecified)	u	-10	-74*	u
Cc1ccc(S(=O)(=O)N2CCN(C(=O)CCn3cncn3)CC2)cc1C	17	u	9	0
COc1ccc(NC(=O)c2coc3ccccc23)cc1OC	-5	-16	-341*	19
CC1=NN(c2ccc(C(=O)OC(C)C)cc2)C(=O)/C1=C\C=C\c1ccco1	-194*	-7	-202*	-1
CCC(=O)N(CCc1ccccc1)Cc1cc2cccc(C)c2[nH]c1=O	37	22	-12	88*
